# NadD block – inhibitors of S. aureus NadD, primary screen, biochemical, colorimetric, uHTS | Nicotinate-nucleotide adenylyltransferase NadD (Staphylococcus aureus N315) | purified NadD enzyme, colorimetric absorbance read-out | inhibition, % at 20 µM | 360,000 compounds, 0.78% hits; in the data active = inhibition above about 26%
# FAS-TE inh – FAS thioesterase domain inhibitors, primary screen, biochemical, fluorescence intensity, uHTS; recombinant FAS-TE, OMFH fluorogenic substrate, fluorescence endpoint; inhibition, % at 15 µM; 360,000 compounds, 0.67% hits; AID 602261, 2012;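 active = compounds whose normalised, plate-corrected inhibition of enzyme fluorescence in the single-dose primary screen is 50% or more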;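 also: 0% = DMSO with enzyme and 100% = substrate without enzyme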
# Mot1-301 SUMO – yeast Mot1-301 growth rescue at high temperature, primary screen, SUMOylation pathway inhibitor project, S. cerevisiae, ATP luminescence, 38.5C | growth rescue, % at 18.8 µM | S. cerevisiae Mot1-301 growth rescue; percent above DMSO median, 100 means doubled | 320,000 compounds, 1% hits | AID 2716, 2010;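 active = every valid replicate shows activation above 250% relative to neutral control wells; inactive = the rest, any valid replicate at or below 250%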;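 also: OY570 slx delta 5 strain wells were the positive control but not used for scaling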
# Calb FLC – C. albicans growth inhibition with fluconazole, primary screen, CaCi-2 strain, Alamar Blue fluorescence. 300,000 compounds, 0.57% hits. growth inhibition, % (concentration not given with the values). AID 1979, 2009. C. albicans CaCi-2 (fluconazole-resistant clinical isolate) + fluconazole, 48 h;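 active = growth inhibition above about 58% in most replicates, limit read from the data, passing the limit was not always enough; inconclusive = exactly half the replicates above a set limit; inactive = most replicates below a set limit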;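 also: all wells also contain fluconazole at 8 µg/ml as a sub-toxic cotreatment; 0% = median of DMSO wells and 100% = median of geldanamycin control wells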
# ATG4B inhibitor – ATG4B protease inhibitors, primary screen, biochemical, fluorescence, uHTS; inhibition, % at 8.33 µM; Cysteine protease ATG4B (Homo sapiens), Q9Y4P1; 340,000 compounds, 0.51% hits; ATG4B cleavage of LC3-PLA2, NBD-HPC fluorescence, 1 h; in the data active = inhibition above about 40%
# Target sequence (Q9Y4P1 whole entry, looked up): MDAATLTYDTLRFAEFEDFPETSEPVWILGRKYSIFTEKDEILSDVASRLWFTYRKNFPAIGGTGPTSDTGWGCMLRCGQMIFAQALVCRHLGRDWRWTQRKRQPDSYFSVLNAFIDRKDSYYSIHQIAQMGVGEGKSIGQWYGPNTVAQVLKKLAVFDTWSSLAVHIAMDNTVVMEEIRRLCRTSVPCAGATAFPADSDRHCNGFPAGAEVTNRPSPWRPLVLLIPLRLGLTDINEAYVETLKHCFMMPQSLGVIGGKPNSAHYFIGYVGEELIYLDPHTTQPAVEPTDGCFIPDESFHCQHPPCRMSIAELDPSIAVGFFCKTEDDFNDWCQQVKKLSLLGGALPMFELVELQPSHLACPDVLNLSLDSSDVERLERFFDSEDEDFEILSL
# NadD inh conf – inhibitors of S. aureus NadD, confirmation, biochemical, colorimetric, single concentration; 2,000 compounds, 13% hits; inhibition, % at 20 µM; shares compounds with NadD block; purified S. aureus NadD, colorimetric enzyme assay; in the data active = inhibition mostly above about 42%, no sharp cut-off; inactive = mostly below about 42%
# The depositor's hits bear a star; ? = inconclusive; . = no result shown. Rows were chosen to be rich in hits. Some 3.1% of all compounds tested hit in one or more screens of this group.
SMILES,NadD block,FAS-TE inh,Mot1-301 SUMO,Calb FLC,ATG4B inhibitor,NadD inh conf
S=c1[nH]nc(-c2cc(-c3ccccc3)n[nH]2)n1/N=C/C(Br)=C/c1ccccc1,62*,19,539*,-6,-3,3
N=c1c(S(=O)(=O)c2ccc(Br)cc2)cc2c(=O)n3ccccc3nc2n1Cc1ccco1,49*,39,5,-1,3,12
O=C(O)c1cccc(-n2cccc2/C=C2/NC(=O)N(c3ccc(Cl)cc3)C2=O)c1,43*,6,.,.,28,61*
CCOc1cc(/C=C(\CC(=O)O)c2nc3ccccc3s2)ccc1OCC(=O)Nc1cccc(C(F)(F)F)c1,37*,7,.,.,-8,12
CCc1nnc(NC(=O)CCC(=O)Nc2ccc(Cl)cc2)s1,-4,-2,5,0,13,.
Cc1ccc(S(=O)(=O)N2CCCC2C(=O)NCc2ccccc2F)cc1 (stereo not given),0,-3,-5,-2,-1,.
O=C(NC(=S)Nc1cccc(S(=O)(=O)NC2=NCCC2)c1)c1cc(-c2ccco2)nc2ccccc12,41*,-6,7,-2,-12,52*
O=C(NNC(=O)c1cc(-c2ccc(Br)cc2)nc2ccccc12)c1csc(N2CCOCC2)n1,31*,36,.,.,-6,30
Nc1c(C(=O)Nc2nc3ccccc3s2)sc2nc(-c3cccs3)ccc12,34*,-17,0,-1,11,23
CC(C)c1ccc(OCC(=O)NCc2ccccc2)cc1,-10,12,-3,-6,1,.
COC(=O)CCCn1cc(CN(C)C2CN(Cc3cn(CCCC(=O)OC)nn3)S(=O)(=O)C2)nn1 (stereo not given),-3,-14,.,.,.,.
C(=C\c1ccco1)/c1ccc2ccccc2n1,44*,-3,-5,-13,8,11
O=C(CSc1ccccc1)Nc1nnc(-c2ccco2)o1,6,-5,-2,15,6,.
COc1ccc(-c2ccc3[nH]c4c(c3c2)CCN2C[C@@H]([C@H](C)OC(=O)Nc3cc(Cl)cc(Cl)c3)[C@@H](N(C)C(=O)Nc3cc(Cl)cc(Cl)c3)C[C@@H]42)cc1,38*,22,.,.,.,1
COc1ccc(-n2nnnc2C(c2cccc(OC)c2OC)N2CCN(C/C=C/c3ccccc3)CC2)cc1 (stereo not given),-2,21,.,.,.,.
CCCCOc1cccc(C2/C(=C(\O)c3ccc4c(c3)OCCO4)C(=O)C(=O)N2CCN2CCOCC2)c1 (stereo not given),47*,-8,174,4,-8,46
COc1ccccc1Nc1ncc(-c2cccs2)s1,40*,11,-15,-2,-1,18
Cc1cc(C)n(C(=O)Cn2nc(C)c(Cl)c2C)n1,-10,-3,9,-2,5,.
COc1cc(Br)cc(/C=C/c2ccc3cccc(O)c3n2)c1O,34*,13,11,-2,-6,26
Cn1c2ccccc2c2cc(/C=N/NC(=O)c3cc(O)ccc3O)ccc21,49*,10,-8,-7,1,52*
COc1ccc(COc2cc(-c3cccc(OC)c3)nc3ccc(NC(=O)c4ccc(Cl)cc4)cc23)cc1,59*,35,-2,22,-11,11
Nc1cccc2c(=O)c3ccccc3[nH]c12,29*,2,599,32,-12,-3
O=C(Nc1ccn(CCCN(CCCn2ccc(NC(=O)OCc3ccccc3)nc2=O)CCc2cc3ccccc3[nH]2)c(=O)n1)OCc1ccccc1,70*,4,.,.,-9,55*
COc1ccc(/C=C/C(=O)NCC(=O)N/N=C/c2cc(Br)ccc2OCc2ccccc2)cc1,28*,16,3,-1,-3,-1
CCCCCCC(=O)NNC(=O)c1c(O)c2ccccc2n(CC)c1=O,1,-12,7,-2,-3,.
SMILES,NadD block,FAS-TE inh,Mot1-301 SUMO,Calb FLC,ATG4B inhibitor,NadD inh conf
CCc1cc(C(=O)N(C)CC(=O)Nc2c(Cl)cccc2Cl)sc1C,0,-4,5,.,-8,.
Cc1ccc(N(C(=O)CNC(=O)c2ccco2)C(C(=O)NC2CCCCC2)c2ccncc2)c(C)c1 (stereo not given),2,-6,-5,14,-5,.
Cc1ccc(CNC(=O)COc2ccc(S(=O)(=O)N3CCOCC3)cc2)cc1,-10,4,-6,2,-2,.
Cc1cc(/C([O-])=C(/C(=S)Nc2ccc(F)cc2)[n+]2ccccc2)c(C)n1-c1ccc(F)cc1,16,1,-20,-33,-8,.
NC(=O)/C(=N\OC(=O)c1ccco1)c1nc(-c2ccc(Br)cc2)cs1,30*,-163,.,14,5,49*
C=CCCC(=O)N1C[C@H]2CON(C)[C@H]2C[C@H]1c1cccc(Oc2ccccc2)c1,-2,0,.,.,.,.
Cc1cc(C(=O)N/N=C/c2ccc([N+](=O)[O-])cc2)c2ccccc2n1,0,-1,-5,-1,3,.
C/C(=N\NC(=S)Nc1ccc(C)cc1)c1cccc(N)c1,27*,4,-2,43,-9,17
O=C(OCC(=O)N1CCCCC1)c1cc(=O)[nH]c2ccccc12,9,-7,-2,.,1,.
CCOC1=C2CN(S(=O)(=O)c3ccc(C)cc3)[C@H](c3cccs3)C[C@H]2n2c(=O)n(-c3ccccc3)c(=O)n2C1,17,49,.,.,.,.
COc1ccccc1C(=O)Nc1ccc(Oc2nnc(-c3ccc(C)cc3)c3ccccc23)cc1,52*,18,-12,-4,2,17
Cc1ccccc1N(C(=O)Cc1ccsc1)C(C(=O)NC1CCCCC1)c1ccc(F)cc1 (stereo not given),31*,-2,5,-1,-6,-3
O=C1CCCC2=C1C1(CCCC1)N=C(Nc1nc3cc(-c4ccccc4)ccc3o1)N2,40*,41,.,.,.,13
COc1ccccc1/C=C/C=N/NC(=O)c1cc(-c2ccco2)[nH]n1,43*,2,-19,10,-3,54*
COc1ccccc1C(=O)Nc1ccc2c(c1)nc1n2CCN(C2CCCCC2)C1,35*,2,6,25,9,2
O=C(Nc1cccc(S(=O)(=O)NC2=NCCC2)c1)c1ccccc1,-4,-1,16,.,0,.
